A number with no mark means an inactive call. Results filed as inconclusive are left out. The source made the active and inactive calls. Unless noted, the call rests on the fitted dose curve; in most records, active means well fitted curve in either direction with a large enough effect (not every such curve was filed as active); inconclusive means small, poorly fitted or top-dose-only effect, or another doubt; inactive means flat fitted curve, though single readings scatter.
Tests used:
[1] = AP1 Signaling Pathway (AID 357); settings: ME-180 AP-1-bla reporter, EGF-induced, beta-lactamase ratio, 5 h; at 17.2 µM (top of the series) unless noted;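 further: ME-180 reporter cells stimulated with EGF at its EC50 level; on the % scale 0 is the no-effect control and ±100 the full control effect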
Summary of the method: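 Cells are seeded overnight, exposed to compound titrations and an EC50 level of EGF for 5 hours at 37 °C, then loaded with CCF4 dye for 2.5 hours. Beta-lactamase activity under the AP-1 element is read as a blue/green ratio.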

[2] = Stat Signaling Pathway (AID 446); settings: ME-180 (cervical carcinoma) SIE beta-lactamase reporter, IL-6 stimulated, 5 h; at 17.2 µM (top of the series) unless noted;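 further: ME-180 cervical cancer cells given 40 pM IL-6 alongside compound; SIE-controlled beta-lactamase reporter measured as 460/530 nm FRET emission ratio; on the % scale 0 is the no-effect control and ±100 the full control effect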
Summary of the method: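 IL-6/STAT signaling read in ME-180 cells via an SIE beta-lactamase reporter. Stimulus was 40 pM IL-6 (its AC50) for 5 hrs, so both activation and inhibition register.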

[3] = biological target: Glucocorticoid receptor (Homo sapiens) (UniProt P04150); experiment: GR-GFP Redistribution (AID 450;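 active means compounds whose dose series gives a full or clear partial fitted curve of increased nuclear translocation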; further: potency means the concentration at half of the fitted maximal effect)
Sequence of Glucocorticoid receptor (Homo sapiens) (P04150 whole entry, looked up): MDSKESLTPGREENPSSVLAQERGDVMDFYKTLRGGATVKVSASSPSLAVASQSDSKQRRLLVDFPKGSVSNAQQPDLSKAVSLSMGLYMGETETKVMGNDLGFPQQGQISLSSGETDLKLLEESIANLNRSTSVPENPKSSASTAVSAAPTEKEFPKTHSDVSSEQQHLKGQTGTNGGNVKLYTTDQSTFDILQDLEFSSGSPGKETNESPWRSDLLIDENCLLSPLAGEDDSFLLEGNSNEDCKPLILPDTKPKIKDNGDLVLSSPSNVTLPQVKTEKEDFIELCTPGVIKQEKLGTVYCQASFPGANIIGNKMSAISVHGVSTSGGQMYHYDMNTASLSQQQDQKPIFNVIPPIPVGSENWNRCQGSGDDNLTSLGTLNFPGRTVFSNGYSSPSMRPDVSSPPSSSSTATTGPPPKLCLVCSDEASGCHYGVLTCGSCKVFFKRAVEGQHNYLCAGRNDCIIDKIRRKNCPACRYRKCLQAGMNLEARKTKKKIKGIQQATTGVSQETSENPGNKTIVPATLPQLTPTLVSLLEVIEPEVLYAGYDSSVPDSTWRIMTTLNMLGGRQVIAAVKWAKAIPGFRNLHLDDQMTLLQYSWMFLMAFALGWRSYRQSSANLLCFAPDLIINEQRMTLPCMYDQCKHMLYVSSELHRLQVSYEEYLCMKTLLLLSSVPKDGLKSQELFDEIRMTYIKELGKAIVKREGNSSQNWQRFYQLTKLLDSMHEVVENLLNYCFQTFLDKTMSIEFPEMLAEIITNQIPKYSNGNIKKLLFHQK

| Structure (SMILES) | activity change, negative = inhibition [1] | activity, negative = inhibition [2] | Potency [3] [µM] |
| --- | --- | --- | --- |
| COC(=O)c1ccc(CSc2ncnc3c2sc2nc(N4CCOCC4)c4c(c23)CCCC4)o1 | 20.1% | 25.6% | > 20.6 |
| Cc1ccc(-n2ncc3c(N4CCC(C(N)=O)CC4)ncnc32)c(C)c1 | 5.42% | -2.42% | > 20.6 |
| CC(C)CSc1nc(N2CCOCC2)c2c(c1C#N)CC(C)(C)SC2 | -7.32% | 2.55% | > 20.6 |
| Fc1ccc(C2C3=C(Nc4ncnn42)c2ccccc2OC3c2ccncc2)cc1 (centres undefined) | -29% | -12.3% | > 20.6 |
| COc1ccc(Nc2cc(C)nc3ccccc23)cc1 | 10.5% | 5.77% | > 20.6 |
| CC1CCc2cc(F)cc3c(O)c(C(=O)NCc4ccco4)c(=O)n1c23 (centres undefined) | -28.9% | -2.44% | > 20.6 |
| CC(C)C(=O)N1CCN(c2nc(-c3ccccc3)c3c(c2C#N)CCCC3)CC1 | -14.8% | -9.28% | > 20.6 |
| CCCc1cc(NCCCCO)n2c(nc3ccccc32)c1C#N | -18.6% | -4.18% | > 20.6 |
| CCOC(=O)c1[nH]c2cc(OC)c(OC)cc2c1NC(=O)C(C)N1CCN(Cc2ccccc2)CC1 (centres undefined) | -21.5% | -4.92% | > 20.6 |
| CCc1nc2sc3c(c2c(=O)o1)CCCC3 | -11.3% | 3.67% | > 20.6 |
| CC1(C)Cc2c(C#N)c(SCCOc3ccccc3)nc(N3CCOCC3)c2CO1 | -5.93% | -22.3% | > 20.6 |
| CCc1cc(=O)oc2c(CN3CCN(C)CC3)c(O)c(Cl)cc12 | 12.5% | 2.51% | > 20.6 |
| CCOC(=O)CSC1=C(C#N)C(=O)NC2(CCCCC2)S1 | -9.68% | 8.1% | > 20.6 |
| OCCN(CCO)c1ncnc2c1sc1nc(N3CCOCC3)c3c(c12)CCCC3 | -27.6% | -21.5% | > 20.6 |
| C=CCn1c(=O)c(C(=O)NCCN(CC)CC)c(O)c2ccccc21 | 14.7% | 8.32% | > 20.6 |
| c1ccc2c(N3CCCCC3)nc(N3CCCCC3)nc2c1 | 21.1% | -3.49% | > 20.6 |
| CC(C)OC(=O)c1nn2c(C(F)(F)F)cc(-c3ccc(Br)o3)nc2c1Br | -6.76% | 8.51% | > 20.6 |
| CCn1cc(C(=O)NCCCN(C)C)c(=O)c2cc(F)c(N3CCN(C)CC3)cc21 | -0.851% | 3.71% | > 20.6 |
| CCOC(=O)C1CCN(c2nc3ccccc3nc2C(C#N)C(=O)OCCOC)CC1 (centres undefined) | -17.6% | -9.08% | > 20.6 |
| C=CCOc1ccc(/C(O)=C2\C(=O)C(=O)N(CCN(C)C)C2c2cccs2)cc1 (centres undefined) | -5.42% | -3.79% | > 20.6 |
| CCOC(=O)c1nc2nc(C)c(Cl)c(=O)n2[nH]1 | -6.21% | 5.64% | > 20.6 |
| CCOC(=O)C1=C(N)c2ccccc2CC1C(C)C (centres undefined) | -3.93% | -8.13% | > 20.6 |
| CCCCN(CCCC)C(=O)CSc1nnc2n(C)c(=O)c3c4c(sc3n12)CCCC4 | -8.91% | -16.8% | > 20.6 |
| CCN(CC)CCCn1c(C)cc2c(c1=O)C(c1ccccc1)C(C#N)=C(N)O2 (centres undefined) | 1.7% | 2.65% | > 20.6 |
| CC1(C)Cc2c(C#N)c(OCC(=O)c3ccccc3)nc(-c3ccoc3)c2CO1 | 20.6% | 12.9% | > 20.6 |
| CCOP(=O)(c1ccccc1)c1nc(-c2ccccc2C)oc1N1CCCCC1 (centres undefined) | -1.96% | 0.694% | > 20.6 |
| CCCCNC(=O)c1c(N)n(/N=C/c2cccnc2)c2nc3ccccc3nc12 | -12% | 16.8% | > 20.6 |

| Structure (SMILES) | activity change, negative = inhibition [1] | activity, negative = inhibition [2] | Potency [3] [µM] |
| --- | --- | --- | --- |
| Clc1ccc(Cl)c(-c2ccc(/C=N/c3ncn[nH]3)o2)c1 | -20.5% | -6.04% | > 20.6 |
| N#CC1=C2SCC(O)(c3ccccc3)N2C(=O)CC1c1ccccc1 (centres undefined) | -17.2% | -21.7% | > 20.6 |
| CC1(C)Cc2c(C#N)c(SCC(=O)c3ccccc3)nc(N3CCOCC3)c2CS1 | -7.36% | 0.377% | > 20.6 |
| Clc1ccc2[nH]c3c(NCCN4CCOCC4)ncnc3c2c1 | -14.6% | -0.484% | > 20.6 |
| C=CCNc1nc(N2CCCCC2)c(C#N)c2c1CN(Cc1ccccc1)CC2 | 1.37% | -3.92% | > 20.6 |
| CC1(C)Cc2c(C#N)c(N3CCOCC3)nc(-c3ccccc3)c2CO1 | -10.7% | 6.12% | > 20.6 |
| Cc1ccc(-c2nnc(OCCN3CCOCC3)c3ccccc23)cc1 | -9.96% | -1.56% | > 20.6 |
| CCCCc1nc(NCC2CCCO2)c(C#N)c2c1COC(C)(C)C2 (centres undefined) | -26.3% | 1.02% | > 20.6 |
| CCOc1ccc(-c2nn3c(-c4ccc(OC)cc4)nnc3s2)cc1 | -1.24% | 24.4% | > 20.6 |
| Brc1ccc(-c2cnc3n2CCCC3)cc1 | 1.22% | 16.1% | > 20.6 |
| Cc1cc(C)n(-c2nnc(C)n2/N=C/c2ccccc2F)n1 | 8.65% | 18% | > 20.6 |
| COC(=O)c1ccc(C2C(C(=O)c3cc4ccccc4o3)=C(O)C(=O)N2CCCN(C)C)cc1 (centres undefined) | -0.991% | -11.4% | > 20.6 |
| c1ccc2c(NCC3CCCO3)nc(-c3ccncc3)nc2c1 (centres undefined) | -9.19% | 4.85% | > 20.6 |
| Cc1nc(N2CCN(Cc3ccccc3)CC2)c(C#N)c2c1COC(C)(C)C2 | -29.1% | -15.6% | > 20.6 |
| O=C(CN1C(=O)c2ccccc2C1=O)NCc1ccccn1 | -3.27% | 10.5% | > 20.6 |
| N#Cc1nc(COc2ccccc2Cl)oc1NCc1ccc(F)cc1 | -5.24% | -20.3% | > 20.6 |
| CCOC(=O)CSc1nnc2n(C3CCCCC3)c(=O)c3c4c(sc3n12)CCCC4 | -9.49% | -21.4% | > 20.6 |
| CCCCC(=O)C1CCN(Cc2ccccc2)CC1 | 4.33% | 3.33% | > 20.6 |
| COc1cccc(C(=O)c2sc(NC(C)C)nc2N)c1 | -116% (active) | -103% (active) | > 20.6 |
| O=C(c1ccc(F)cc1)N1CCC(N2CCCCCC2)CC1 | -5.56% | -3.47% | > 20.6 |
| C1CCCN(CCCCN2CCCCCC2)CC1 | 3.84% | 16% | > 20.6 |
| CCN(CC)Cc1cc(C(C)=O)ccc1OCC(C)C | 23.1% | 13.1% | > 20.6 |
| Cc1nnc(C)n1/N=C/c1cc(Br)cc(Br)c1O | -5.92% | -19.2% | > 20.6 |
| CCc1c(C)c2cc(Cl)c(O)c(CN3CCCCC3)c2oc1=O | 3.67% | 11.7% | > 20.6 |
| Cn1c(=O)c2c3c(sc2n2c(SCC(=O)c4ccc(Cl)cc4)nnc12)COC(C)(C)C3 | -6.68% | -0.164% | > 20.6 |
| CN(CCOC(=O)c1cccc(Br)c1)C(C)(C)C | 9.82% | 7.11% | > 20.6 |
